{"source": "the supplement of paper PMC8253809"}
{"system": "SUDIPGIV (diffuse intrinsic pontine glioma line)", "experiment": "growth inhibition (% activity, log2 RLU normalised to DMSO / staurosporine); higher = more growth inhibition", "details": "33 µM", "outline": "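In triplicate, pHGG cell lines and H9-derived neural stem cells were treated for 7 days at 37 °C, 5% CO2 with approved drugs at a single final concentration of about 33 μM, added by pin tool. CellTiter-Glo luminescence, after log2 transformation, was normalised on each plate to % activity between solvent and positive control wells. Growth inhibition is reported as the median across replicates.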", "units": {"growth inhibition": "%"}}
{"smiles": "CCCCC(=O)O[C@]1(C(=O)CO)[C@@H](C)C[C@H]2[C@@H]3CCC4=CC(=O)C=C[C@]4(C)[C@@]3(F)[C@@H](O)C[C@@]21C", "growth inhibition": 0.551}
{"smiles": "O=C1OC(CN2CCOCC2)CN1/N=C/c1ccc([N+](=O)[O-])o1", "note": "(stereo not given)", "growth inhibition": -2.29}
{"smiles": "NC[C@@H]1O[C@H](O[C@H]2[C@@H](O)[C@H](O[C@@H]3[C@@H](O)[C@H](N)C[C@H](N)[C@H]3O[C@H]3O[C@H](CN)[C@@H](O)[C@H](O)[C@H]3N)O[C@@H]2CO)[C@H](N)[C@@H](O)[C@@H]1O", "growth inhibition": 2.53}
{"smiles": "C[C@@H]1CN(c2c(F)c(F)c3c(=O)c(C(=O)O)cn(C4CC4)c3c2F)C[C@H](C)N1", "growth inhibition": -2.13}
{"smiles": "NC[C@H]1O[C@H](O[C@H]2[C@H](O)[C@@H](O[C@H]3O[C@H](CO)[C@@H](O)[C@H](N)[C@H]3O)[C@H](N)C[C@@H]2N)[C@H](N)C[C@@H]1O", "growth inhibition": -0.0713}
{"smiles": "Cn1c(=O)c2c(ncn2CC(O)CO)n(C)c1=O", "note": "(stereo not given)", "growth inhibition": 1.65}
{"smiles": "C[C@@H](Oc1cc(-c2cnn(C3CCNCC3)c2)cnc1N)c1c(Cl)ccc(F)c1Cl", "growth inhibition": 6.53}
{"smiles": "CCC(=O)NCC[C@@H]1CCc2ccc3c(c21)CCO3", "growth inhibition": 0.00903}
{"smiles": "CO[C@H]1C[C@@H]2CC[C@@H](C)[C@@](O)(O2)C(=O)C(=O)N2CCCC[C@H]2C(=O)O[C@H]([C@H](C)C[C@@H]2CC[C@@H](OC(=O)C(C)(CO)CO)[C@H](OC)C2)CC(=O)[C@H](C)/C=C(\\C)[C@@H](O)[C@@H](OC)C(=O)[C@H](C)C[C@H](C)/C=C/C=C/C=C/1C", "growth inhibition": 1.47}
{"smiles": "CC1(C)S[C@@H]2[C@H](NC(=O)[C@H](NC(=O)N3CCNC3=O)c3ccccc3)C(=O)N2[C@H]1C(=O)O", "growth inhibition": -0.88}
